# From PubChem
# Only a selection was taken, and hits are over-represented in it overall.
# ST2 IL33 inh: IL1RL1 inhibition. Q01638. AlphaLISA ST2-Fc/biotin-IL-33 interaction, 1 h. inhibition, % for hits at 17 µM. 2.3% of 78,000 active. AID 1259354; in the data active = inhibition above about 30%
# Target sequence (Q01638 whole entry, looked up): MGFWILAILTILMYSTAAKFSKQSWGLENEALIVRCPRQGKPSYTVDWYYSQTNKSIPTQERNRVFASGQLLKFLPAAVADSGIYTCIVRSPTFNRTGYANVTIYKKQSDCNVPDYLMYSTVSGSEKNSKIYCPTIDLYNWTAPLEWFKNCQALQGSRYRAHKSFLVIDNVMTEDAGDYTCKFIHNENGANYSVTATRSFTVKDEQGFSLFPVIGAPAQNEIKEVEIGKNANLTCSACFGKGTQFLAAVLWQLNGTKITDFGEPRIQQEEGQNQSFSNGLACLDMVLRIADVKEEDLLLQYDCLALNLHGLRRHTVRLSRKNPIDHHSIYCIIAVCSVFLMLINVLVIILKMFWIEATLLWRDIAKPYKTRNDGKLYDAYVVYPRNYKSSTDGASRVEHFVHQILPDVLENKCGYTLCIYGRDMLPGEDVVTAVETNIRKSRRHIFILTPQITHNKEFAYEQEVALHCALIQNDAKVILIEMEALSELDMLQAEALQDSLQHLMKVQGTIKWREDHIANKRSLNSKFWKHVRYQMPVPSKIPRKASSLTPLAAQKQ
# The depositor's hits bear a star; i = inactive.
SMILES,ST2 IL33 inh
COc1ccc(OC)c(C2CCN(c3cc(OC)ncn3)C2)c1 (configuration not stated),i
CC(C)(C)n1cnc2cc(NCc3ccncc3)ccc21,i
CN1CC(=O)N2C[C@@H](NC(=O)c3ccc(OC(F)F)cc3)C[C@H]2C1=O,i
O=C(c1cccc(Cl)c1)N1CCCC(CO)(CCc2ccccc2)C1 (configuration not stated),i
OC[C@H]1O[C@@H](n2cnc3c(NCCc4ccccc4)ncnc32)[C@H](O)[C@@H]1O,i
O=c1oc(-c2cc([N+](=O)[O-])ccc2Cl)nc2ccc(Br)cc12,i
CC(C)CN1CCNC(=O)C1CC(=O)N(C)Cc1cccc2cccnc12 (configuration not stated),79%*
CCC(C)N(Cc1ccsc1)C(=O)c1nc2nc(C)cc(C)n2n1 (configuration not stated),i
O=C1CC(Sc2ccccn2)C(=O)N1c1ccc(Br)cc1 (configuration not stated),40%*
COc1cc(Br)c(/C=C2\C(=O)N(c3cccc(Cl)c3)N=C2C)cc1OC,i
Cc1c(Cc2ccccc2)c(NCCCO)n2c(nc3ccccc32)c1C#N,i
COc1ccc(S(=O)(=O)Nc2ccc(OC)cc2[N+](=O)[O-])cc1,i
COc1ccc(CN2CCN(c3cccc(C)c3C)CC2)c(OC)c1,i
NS(=O)(=O)c1ccc(NC(=O)c2ccccc2)cc1,i
N#C/C(=C\c1ccc(-c2ccc3c(c2)C(=O)NC3=O)o1)c1nc2ncc(Br)cc2[nH]1,33%*
COc1ccc(N2C(=O)C(N3C(=O)c4ccccc4C3=O)C2c2cccc(OC)c2)cc1 (configuration not stated),i
COc1ccc(Cl)cc1Nc1cc(C)nc2ccc(Cl)cc12,i
Cc1cccc(NC(c2ccccc2)c2ccc3ccc(C)nc3c2O)n1 (configuration not stated),36%*
Cc1ccc(OC2(C(=O)NCCCC3CCOC3)CCNCC2)cc1 (configuration not stated),i
O=C(C1CC1)N1CCc2cc(S(=O)(=O)NCC3CCCO3)ccc21 (configuration not stated),i
COc1ccc(/C=C2\SC(N3CCCCC3)=NC2=O)cc1OC,i
N#C/C(=C\c1ccc(N2CCOCC2)cc1)c1nc2ccccc2[nH]1,i
O=C(c1cc([N+](=O)[O-])ccc1Cl)n1nnc2ccccc21,i
CC1(c2ccccc2)CC(C)(C)N2C(=O)C(=O)c3cccc1c32 (configuration not stated),33%*
COc1cc(C=C2C(=O)OC(C)(C)OC2=O)cc(Cl)c1O,i
SMILES,ST2 IL33 inh
COc1ccc(C2CC(c3ccccc3)=NN2C(=O)c2ccccc2)cc1 (configuration not stated),i
Fc1ccc(C2=CSC3=NCCN23)cc1,i
CCc1cc(C(C)Nc2nc(-c3cccnc3)nc3c2CNC3)on1 (configuration not stated),i
COCC(=O)N[C@H]1CC[C@]2(C)CCC([C@H](C)C(=O)NCc3ccco3)[C@H](O)[C@H]2[C@@H]1C (some centres not stated),i
OC(COc1ccc(C2C=CCC2)cc1)CN1CCCCC1 (configuration not stated),52%*
N#C/C(=C\c1ccc([N+](=O)[O-])cc1)c1nc(-c2ccc3c(c2)OCO3)cs1,i
CCOc1ccc(C(=O)Nc2nc3ccc4sc(C)nc4c3s2)cc1,i
Cc1ccc(NC(=O)c2ccc([N+](=O)[O-])cc2)cc1,i
FC(F)Oc1cccc(CN2CC(c3ccccn3)C2)c1,i
COc1ccc(-c2nnc(C[C@@H]3C[C@@H](C(C)C)[C@H](CN4CC[C@H](NC(C)=O)C4)C=C3C)o2)cc1,i
CC(=O)N[C@@H](Cc1cnc[nH]1)C(=O)N1C[C@@H]2C3CCC(CC3)[C@@H]2C1,i
COc1ccccc1-c1ccnc(-n2ncc(C(=O)NCc3cccc(F)c3)c2C2CC2)n1,i
Cc1ccc(C)c(S(=O)(=O)Nc2ccccc2Cl)c1,i
CC(C)SCCn1nc(C2CCCNC2)n(-c2ccccc2)c1=O (configuration not stated),i
COc1ccc(C2C3C(=O)NC(=O)C3ON2c2ccc(Cl)cc2)cc1 (configuration not stated),31%*
CC1=C(C(=O)Nc2cccnc2)C(c2cccc(OCc3ccccc3)c2)n2ncnc2N1 (configuration not stated),i
CN1CC(=O)N2CCN(S(=O)(=O)c3cc4ccccc4o3)CC2C1=O (configuration not stated),i
COc1ccc(C2C(C(=O)OCc3ccccc3)=C(C)Nc3nnnn32)c(OC)c1 (configuration not stated),i
CC(=O)c1ccc(S(=O)(=O)N2CCOCC2)cc1,i
Cc1[nH]c2c(CNC(=O)Cc3ccccc3)cc(F)cc2c1C,i
Cc1nc2c(sc3nc4c(cc32)COC(C)(C)C4)c(=O)n1CC1CCCO1 (configuration not stated),i
O=[N+]([O-])c1ccc(-c2cnc3ccccc3n2)cc1,31%*
O=[N+]([O-])c1nn(-c2ccccc2)n(O)c1=NC1CCCC1,i
CC1(c2ccccc2)OC(=O)C(=Cc2ccc(O)cc2)C(=O)O1 (configuration not stated),i
O=C(CN1C(=O)/C(=C\c2ccc(Cl)cc2)Sc2ccccc21)N1CCOCC1,i
SMILES,ST2 IL33 inh
CCN1/C(=C2/N=C(c3ccccc3)OC2=O)C=Cc2ccccc21,56%*
COc1cccc(/C=C2/C(=O)NN(c3ccc(C)c(Cl)c3)C2=O)c1OCC#N,i
Cc1ccc(OCC(=O)Nc2ccc([N+](=O)[O-])cc2C)c(Br)c1,i
CCN1CCN(c2nc3c(c(=O)n(C)c(=O)n3C)n2CCSc2nc3ccccc3o2)CC1,i
O=C(O)C1CCN(c2nc(-c3ccc(Br)cc3)cs2)CC1,i
COc1ccc(C2(C(=O)N3CCCC(c4ccn[nH]4)C3)CCCC2)cc1 (configuration not stated),i
CC(=O)O/N=C\c1c(NCc2ccccc2)nc2c(C)cccn2c1=O,i
CC(C)NC(=O)C[C@@H]1O[C@H](CNC(=O)c2ccc(N(C)C)cc2)[C@@H](O)[C@H]1O,i
NC(=O)/C(=C/c1ccc2c(c1)OCO2)NC(=O)c1ccccc1Cl,i
CCc1nc(C)c(C(=O)N2CC[C@@H](c3sccc3C)[C@H](O)C2)o1,i
COc1ccc(CNC(=O)NCCc2nc3cccnc3n2Cc2ccccc2)cc1,63%*
COc1ccc(CCN2CCC(CN(C)C(=O)c3cccc(C)c3)CC2)cc1,i
CC(=O)c1cc2c(N)c(C(=O)c3ccc(Cl)cc3)sc2nc1C,38%*
Cc1cc(C(=O)Nc2ccc(N3CCOCC3)cc2)ccc1[N+](=O)[O-],i
N#Cc1ccccc1N=Cc1cc2c(cc1[N+](=O)[O-])OCO2,i
Cc1ccc2ccc(C(Nc3ccccn3)c3ccc(N(C)C)cc3)c(O)c2n1 (configuration not stated),41%*
COc1ccc(OC)c(C2C(C(=O)OCc3ccccc3)=C(C)Nc3ncnn32)c1 (configuration not stated),i
CC1=C(C(=O)OC2CCCCC2)C(c2cccs2)n2nnnc2N1 (configuration not stated),i
CC(NC(=O)[C@H](CCS(C)(=O)=O)N1Cc2ccccc2C1=O)c1cccs1 (some centres not stated),i
Oc1ccccc1CN1CCC(c2cc(-c3ccccc3Cl)n[nH]2)CC1,i
O=C(CN1CCCN(Cc2cccc(F)c2)S1(=O)=O)Nc1ccccc1Cl,i
CCOc1ccc(C(=O)Nc2cccc(NC(=O)C(C)C)c2)cc1[N+](=O)[O-],i
COc1ccc(-c2csc(/C(C#N)=C/c3ccccc3[N+](=O)[O-])n2)cc1,i
OCc1cc(-c2cccc(CN3CCOCC3)c2)ccn1,i
